Where “and” joins values, the source holds several entries; their conditions need not be identical. Equal entries are not always repeated. Records with an inconclusive call do not appear. Calls of active or inactive are those of the source.
Experiment: qHTS assay for small molecule activators of the p53 signaling pathway (AID 651743; active means well fitted activation curve with a large enough effect in the signal ratio, not every such curve was filed as active; the % refers to the signal ratio; further: series mostly up to about 92 µM; % of control where 0% means no effect)
Conditions: HCT-116 p53RE-bla, beta-lactamase FRET ratio, 16 h; stronger effect = higher value
In short: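 A beta-lactamase reporter under p53 response element control, stably carried by HCT-116 cells, reported pathway activation. Test compounds were applied for 16 hours at 37 C, and fluorescence was measured 2 hours after adding the B/G FRET substrate.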

SMILES	activation
[Cl][In]([Cl])[Cl]	-6.82% (inactive)
COc1ccccc1O	-3.15% (inactive) and 0.213% (inactive) and 1.06% (inactive)
Oc1cccc(O)c1	5.92% (inactive)
CC(CN1c2ccccc2Sc2ccccc21)N(C)C (stereo unspecified)	-4.88% (inactive)
CCCCOC(=O)c1ccc(O)cc1	1.4% (inactive) and -3.01% (inactive)
COc1ccc(Cl)cc1C(=O)NCCc1ccc(S(=O)(=O)NC(=O)NC2CCCCC2)cc1	-6.63% (inactive)
O=C1O[C@H]([C@@H](O)CO)C(O)=C1O	-0.0449% (inactive) and -0.779% (inactive)

Experiment: qHTS assay for small molecule activators of the nuclear factor-kappa B (NF-kB) signaling pathway (AID 651749; active means well fitted activation curve with a large enough effect in the signal ratio; the % refers to the signal ratio; further: potency means the concentration at half of the fitted maximal effect; on activation: series mostly up to about 77 µM; % of control where 0% means no effect)
Conditions: NF-kB-bla ME-180 cells, beta-lactamase FRET ratio, 16 h; activation: stronger effect = higher value
In short: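 FRET-based beta-lactamase detection in ME-180 cells reports NF-kB response-element-driven transcription following overnight (16 hr) compound treatment.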

SMILES	activation	Potency
NC(=O)N/N=C/c1ccc([N+](=O)[O-])o1	-2.02% (inactive) and 0.212% (inactive)	
CCCCC(CC)COC(=O)c1ccccc1O (stereo unspecified)	-1.39% (inactive)	
Cc1cccc(Nc2cc(Cl)nc(SCC(=O)O)n2)c1C	3.82% (inactive)	
CC(O)CN(CCN(CC(C)O)CC(C)O)CC(C)O (stereo unspecified)	-0.0736% (inactive)	
CC1=C(/C=C/C(C)=C/C=C/C(C)=C/C(=O)O)C(C)(C)CCC1	-2.87% (inactive) and -2.33% (inactive)	
CC(O)COc1ccccc1 (stereo unspecified)	-2.71% (inactive)	
Cc1c(O)cccc1C(=O)N[C@@H](CSc1ccccc1)[C@H](O)CN1C[C@H]2CCCC[C@H]2C[C@H]1C(=O)NC(C)(C)C	4.91% (inactive)	
CC1(C)[C@@H]2CC[C@@]1(C)C(=O)C2	-0.497% (inactive)	
C[C@]12C[C@H](O)[C@H]3[C@@H](CCC4=CC(=O)CC[C@@]43C)[C@@H]1CC[C@@H]2C(=O)CO	-1.35% (inactive) and 0.404% (inactive)	
NCCNCCNCCNCCN	-1.8% (inactive) and -0.273% (inactive)	
Nc1ccc(S(=O)(=O)Nc2nccs2)cc1	0.351% (inactive)	
C[C@]12CC[C@@H]3c4ccc(O)cc4CC[C@H]3[C@@H]1CCC2=O	-1.43% (inactive)	
CNC(=O)Oc1ccc2c(c1)[C@]1(C)CCN(C)[C@@H]1N2C	1% (inactive)	
CCCc1c(OCCCCc2nn[nH]n2)ccc(C(C)=O)c1O	-0.919% (inactive)	
COc1ccccc1O	-1.13% (inactive) and -0.291% (inactive) and -0.304% (inactive)	
Oc1cccc(O)c1	-1.45% (inactive)	
CC(CN1c2ccccc2Sc2ccccc21)N(C)C (stereo unspecified)		25.1 µM (active)
O=S(=O)(O)NC1CCCCC1	-0.941% (inactive)	
COc1ccc(Cl)cc1C(=O)NCCc1ccc(S(=O)(=O)NC(=O)NC2CCCCC2)cc1	-2.47% (inactive)	

From PubChem BioAssay (NCATS)
